Assay outcomes (PubChem)
Rab9 promoter act: activates the Rab9 promoter; Huh7 Rab9 promoter-luciferase reporter, luminescence, 24 h; Potency, µM (highest dose often 9.22 µM), for the others: top-dose activation, negative = inhibition, usual class: activators; hit rate 2.8% among 320,000; AID 485297; note: % of control where 0% means no effect; nearly all actives have a fitted effect of over 60% in size
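Huh7 reporter line, Rab9 promoter upstream of luciferase. Compound exposure 24 h at 37 °C in reduced-serum medium with 10% FBS. Read-out: luminescence.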
FLuc modulator: counter-screen for miR-21 project: firefly luciferase inhibitors or activators | P08659 | purified FLuc, Km substrates, luminescence inhibition | Potency, µM (top dose mostly 57.5 µM), for inactives: at the top dose activity change, negative = inhibition, hits mostly inhibitors | hit rate 6.9% among 360,000;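 note: plate controls were vehicle for no effect and reference inhibitor for full effect; nearly all actives have a fitted effect of over 55% in size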
Target sequence (P08659 whole entry, looked up): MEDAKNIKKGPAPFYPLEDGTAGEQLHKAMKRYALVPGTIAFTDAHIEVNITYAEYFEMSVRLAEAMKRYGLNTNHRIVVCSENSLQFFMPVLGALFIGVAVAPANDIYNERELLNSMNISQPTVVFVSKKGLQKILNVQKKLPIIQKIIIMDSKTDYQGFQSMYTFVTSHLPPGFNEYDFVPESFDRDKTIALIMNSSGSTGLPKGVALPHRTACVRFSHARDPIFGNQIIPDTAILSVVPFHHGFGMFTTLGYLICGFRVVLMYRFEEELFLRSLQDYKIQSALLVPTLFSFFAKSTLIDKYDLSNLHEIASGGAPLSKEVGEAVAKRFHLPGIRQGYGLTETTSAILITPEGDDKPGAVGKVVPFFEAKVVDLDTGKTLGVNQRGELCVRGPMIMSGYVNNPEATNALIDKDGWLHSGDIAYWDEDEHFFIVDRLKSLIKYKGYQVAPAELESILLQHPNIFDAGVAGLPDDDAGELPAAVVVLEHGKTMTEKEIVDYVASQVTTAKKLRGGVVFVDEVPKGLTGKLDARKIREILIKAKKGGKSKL
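Purified P. pyralis luciferase, 10 nM final, with Km-level 10 uM D-luciferin and 10 uM ATP in 50 mM Tris acetate pH 7.5, 10 mM Mg acetate, 0.01% Tween-20, 0.05% BSA; 6-point qHTS titration about 60 µM downward; luminescence read.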
NPC1 promoter act: activators of NPC1 promoter. Huh7 NPC1 promoter luciferase reporter, 24 h. hit rate 2.4% among 320,000. Potency, µM (doses to about 9.22 µM), for inactives: top-dose activation, actives largely listed as activators. AID 485313; note: % of control where 0% means no effect; nearly all actives have a fitted effect of over 60% in size
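Luminescence from an NPC1 promoter-driven luciferase reporter in stably transfected Huh7 cells was measured after 24 h compound treatment at 37 °C, followed by 10 min ambient incubation with luciferase detection reagent.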
ELG1 DNA repair: ELG1-dependent DNA repair inhibition; Potency, µM (series often up to 46.1 µM), inactives show top-dose activity change, negative = inhibition, hits mostly inhibitors; hit rate 2.3% among 330,000; HEK293T ELG1-luciferase reporter, luminescence, 16 h; DNA damage induced by 5-fluorouridine; note: % is set by controls: 0 for no effect and ±100 for the full control effect; nearly all actives have a fitted effect of over 55% in size
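DMSO vehicle served as the neutral condition. Each well held 2,000 cells given 5-fluorouridine plus compound; after 16 hr at 37 °C/5% CO2, ONE-Glo was added and luciferase measured 30 min later.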
ELG1 genotoxic: inducers of genotoxicity in HEK293T ELG1-luciferase cells; HEK293T ELG1-luciferase reporter, luminescence, 16 h; Potency, µM (highest dose often 46 µM), for inactives: at the highest dose activity change, positive = activation, actives largely listed as activators; hit rate 1.3% among 330,000; note: % of control where 0% means no effect; nearly all actives have a fitted effect of over 60% in size
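Quantitative HTS format in 1536-well plates. HEK293T ELG1-luciferase reporter cells receive test compound and are incubated 16 hr at 37 °C, 5% CO2; ONE-Glo added, 30 min room temperature, then luminescence read.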
SMN2 splice up: SMN2 splice variant enhancement; hit rate 2.8% among 210,000; HEK293 SMN2-luciferase splicing reporter, luminescence, 30-36 h; Potency, µM (highest dose often 46.1 µM), inactives show at the highest dose activity change, positive = activation, usual class: activators; note: % of control where 0% means no effect; nearly all actives have a fitted effect of over 55% in size
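qHTS luciferase splicing reporter: luminescence rises when SMN2 exon 7 is included in transfected HEK293 cells. Compound exposure lasted 30-36 h at 37C, with 4.5 mM final sodium butyrate as control, followed by a ONE-Glo read.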
* hit, by the source's call; ? = inconclusive; . = no result shown. In the library only some 9.3% were active in any assay of this set; here they are far more common. Calls come from the whole dose curve; as a rule, active = well fitted curve in the direction sought with a large enough effect; inconclusive = small, poorly fitted or top-dose-only effect, or another doubt; inactive = no such curve, though single readings can be large; an effect the other way counts as inactive or inconclusive. Potency is the fitted concentration of half-maximal effect.

SMILES	Rab9 promoter act	FLuc modulator	NPC1 promoter act	ELG1 DNA repair	ELG1 genotoxic	SMN2 splice up
CC(C)c1ccc2oc(-c3ccc(N)cc3)nc2c1	0.56µM*	0.19µM*	0.56µM*	?	?	.
CCOC(=O)c1ccc(-c2ccc(/C=N/NC(=O)CN(c3ccccc3Br)S(C)(=O)=O)o2)cc1	?	-17%	?	?	-16%	11µM*
O=C(Nc1nccs1)c1cccnc1Cl	-4%	-2%	1%	22%	2%	.
Nc1nc(NC(=O)c2ccccc2)nn1-c1ccccc1	28%	?	23%	?	?	?
O=C(NCc1cccs1)c1ccc(Cn2c(SCc3ccccc3)nc3cccnc32)cc1	.	6.7µM*	.	.	.	.
Cc1nc(CSc2nsc(/C=C/N(C)C)c2C#N)cs1	13%	24µM*	-15%	1%	1%	-4%
Cc1ccc(C)c(NC(=O)c2cc3ccccn3n2)c1	2.2µM*	11µM*	3.5µM*	?	9.2µM*	13µM*
CCCNC(=O)c1ccc(N2CCC3(CC2)CC(c2ccccc2)=NO3)c(NC(=O)Cc2ccc(F)cc2)c1	0%	2%	-5%	21µM*	-8%	.
CC(=O)NCCCNc1ccc([N+](=O)[O-])cc1	16%	19µM*	15%	?	2%	?
COc1ncccc1-c1nnn(-c2ccc(C)cc2)n1	3.2µM*	4.3µM*	3.2µM*	?	9.2µM*	.
S=C(NC1CCCCC1)NC1CCCCC1	.	.	.	.	.	13%
O=C(COc1ccccc1Cl)Nc1cccnc1	?	19µM*	?	?	?	.
CN(C)c1ccc(/C=N/N2CCN(c3ccccn3)CC2)cc1	?	4.8µM*	?	?	?	.
Cc1ccccc1NC(=O)C(C)OC(=O)C1CC(=O)N(Cc2ccco2)C1 (configuration not stated)	0%	4%	-1%	14%	-2%	.
Clc1ccc(/C=C/c2nc3ccccc3[nH]2)c(Cl)c1	0.4µM*	0.067µM*	0.71µM*	?	?	0.56µM*
O=C(CN1C(=O)NC2(CCCC2)C1=O)N1CCc2ccccc2C1	16%	-3%	2%	-10%	4%	5%
S=c1[nH]nc(-c2ccco2)n1/N=C/C=C/c1ccco1	-7%	0%	-1%	-15%	-3%	8%
CCc1ccc(NC(=O)C2CCCN2S(=O)(=O)c2ccc3c(c2)C(C)(C)C(=O)N3C)cc1 (configuration not stated)	6%	-3%	5%	?	1%	.
N/C(=N\OC(=O)c1ccc(Cl)cc1[N+](=O)[O-])c1ccccn1	?	3.4µM*	?	?	21µM*	.
CCOc1cc(/C=N/Nc2ccc(C(=O)O)cc2)ccc1OC(=O)c1ccccc1C	4µM*	?	1.4µM*	?	16%	.
COc1ccccc1C(=O)Nc1ccc2c(c1)OCCO2	1.8µM*	7.6µM*	3.2µM*	?	?	13µM*
Cc1ccc(-c2nc3ccc(Cl)cn3c2Nc2ccc3c(c2)OCCO3)s1	.	?	.	.	.	5µM*
CC(C)(C)NC(=O)c1nc2ccccc2s1	4%	-26%	17%	?	5%	-12%
COc1cc(/C=N/NC(=O)c2cc3c(ccc4ccccc43)o2)cc(OC)c1O	-4%	4.8µM*	-2%	?	0%	.
COc1ccc(/C=N/NC(=O)c2ccc(C)nc2)cc1O	-2%	-18%	7%	-8%	-2%	.
